According to PubChem BioAssay AID2653 (National Center for Advancing Translational Sciences (NCATS), 2010):
Inconclusive results are not listed. Calls of active or inactive are those of the source. The call rests on the fitted dose curve; in most records, active means well fitted curve in the direction sought with a large enough effect; inconclusive means small, poorly fitted or top-dose-only effect, or another doubt; inactive means no such curve, though single readings can be large or run the other way.

Test: Secondary Assay for Activators of Human Pyruvate Kinase M2 isoform - Cell Titer Glo Cytotoxicity for Probe SAR
Settings: HeLa viability, CellTiter-Glo ATP luminescence, 24 h; series mostly up to 58.2 µM
Summary of the method: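 Cytotoxicity read as ATP content (CellTiter-Glo luminescence) in HeLa cells after 24 h compound exposure at 37 C, following 24 h pre-plating at 500 cells/well; doxorubicin as control.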
For `Cc1nc(-c2ccc(S(=O)(=O)Nc3ccc(C)c(C)c3)s2)cs1`, the outcome was “inactive”. In the case of `Cc1c(Cl)cccc1NS(=O)(=O)c1cc2c(cc1F)NC(=O)CC2`, the outcome is reported as “inactive”. In the case of `O=C1c2ccccc2C(=O)N1c1noc2ccccc12`, the outcome is reported as “inactive”. For `O=C1c2ccccc2C(=O)N1c1cccc2ncccc12`, the outcome was “inactive”. For `Nc1cccc(S(=O)(=O)N2CCCN(S(=O)(=O)c3ccc4c(c3)OCCO4)CC2)c1`, the outcome was “inactive”. In the case of `O=C1c2ccccc2C(=O)N1c1ncccc1O`, the outcome is reported as “inactive”. For `Cc1ccc(NS(=O)(=O)c2cccc(C(=O)O)c2)cc1C`, the outcome was “inactive”. With `Cc1ccc2nc(-c3ccc(C)o3)c(Nc3ccccc3)n2c1` the outcome was “inactive”. In the case of `O=C1CCc2cc(S(=O)(=O)Nc3ccccc3F)ccc2N1`, the outcome is reported as “inactive”. In the case of `N#Cc1ccc(NS(=O)(=O)c2ccc3c(c2)CCC(=O)N3)cc1`, the outcome is reported as “inactive”. For `O=C1c2ccccc2C(=O)N1Cc1ccncc1`, the outcome was “inactive”. With `COc1ccc(-c2nc3cccc(C)n3c2Nc2ccc(C)cc2)cc1` the outcome was “inactive”. For `O=C1CCc2cc(S(=O)(=O)Nc3cccc(C(F)(F)F)c3)ccc2N1`, the outcome was “inactive”. For `COc1ccc(OC2=NS(=O)(=O)c3ccccc32)cc1`, the outcome was “inactive”. With `Cc1cc(N2C(=O)c3ccccc3C2=O)n[nH]1` the outcome was “inactive”. In the case of `Cc1ccc(Nc2c(-c3ccsc3)nc3cccc(C)n23)cc1`, the outcome is reported as “inactive”. For `Cc1ccccc1Nc1c(-c2ccc(Cl)s2)nc2ccccn12`, the outcome was “inactive”. In the case of `Cc1cccc(NS(=O)(=O)c2ccc3c(c2)CCC(=O)N3)c1`, the outcome is reported as “inactive”. In the case of `COc1ccc(Nc2c(-c3ccc(C)o3)nc3ccccn23)cc1`, the outcome is reported as “inactive”. With `COc1cccc(N2C(=O)c3ccccc3C2=O)n1` the outcome was “inactive”.
